Measurements taken from paper PMC4336329 (PLoS ONE, 2015).
The whole screen tested about 310,000 compounds, of which about 14,000 (4.5%) showed an effect of 50% or more. Effects have a minus sign here. The list comes from a sample in which strong results are over-represented; it also holds similar structures and randomly drawn compounds.

Each compound was assayed against human ether-à-go-go-related gene (hERG) potassium channel (human, UniProt Q12809) (assay: primary screen, population patch clamp on CHO cells stably expressing hERG; higher = less effect of the substance).
Chain of human ether-à-go-go-related gene (hERG) potassium channel (Q12809 whole entry, looked up): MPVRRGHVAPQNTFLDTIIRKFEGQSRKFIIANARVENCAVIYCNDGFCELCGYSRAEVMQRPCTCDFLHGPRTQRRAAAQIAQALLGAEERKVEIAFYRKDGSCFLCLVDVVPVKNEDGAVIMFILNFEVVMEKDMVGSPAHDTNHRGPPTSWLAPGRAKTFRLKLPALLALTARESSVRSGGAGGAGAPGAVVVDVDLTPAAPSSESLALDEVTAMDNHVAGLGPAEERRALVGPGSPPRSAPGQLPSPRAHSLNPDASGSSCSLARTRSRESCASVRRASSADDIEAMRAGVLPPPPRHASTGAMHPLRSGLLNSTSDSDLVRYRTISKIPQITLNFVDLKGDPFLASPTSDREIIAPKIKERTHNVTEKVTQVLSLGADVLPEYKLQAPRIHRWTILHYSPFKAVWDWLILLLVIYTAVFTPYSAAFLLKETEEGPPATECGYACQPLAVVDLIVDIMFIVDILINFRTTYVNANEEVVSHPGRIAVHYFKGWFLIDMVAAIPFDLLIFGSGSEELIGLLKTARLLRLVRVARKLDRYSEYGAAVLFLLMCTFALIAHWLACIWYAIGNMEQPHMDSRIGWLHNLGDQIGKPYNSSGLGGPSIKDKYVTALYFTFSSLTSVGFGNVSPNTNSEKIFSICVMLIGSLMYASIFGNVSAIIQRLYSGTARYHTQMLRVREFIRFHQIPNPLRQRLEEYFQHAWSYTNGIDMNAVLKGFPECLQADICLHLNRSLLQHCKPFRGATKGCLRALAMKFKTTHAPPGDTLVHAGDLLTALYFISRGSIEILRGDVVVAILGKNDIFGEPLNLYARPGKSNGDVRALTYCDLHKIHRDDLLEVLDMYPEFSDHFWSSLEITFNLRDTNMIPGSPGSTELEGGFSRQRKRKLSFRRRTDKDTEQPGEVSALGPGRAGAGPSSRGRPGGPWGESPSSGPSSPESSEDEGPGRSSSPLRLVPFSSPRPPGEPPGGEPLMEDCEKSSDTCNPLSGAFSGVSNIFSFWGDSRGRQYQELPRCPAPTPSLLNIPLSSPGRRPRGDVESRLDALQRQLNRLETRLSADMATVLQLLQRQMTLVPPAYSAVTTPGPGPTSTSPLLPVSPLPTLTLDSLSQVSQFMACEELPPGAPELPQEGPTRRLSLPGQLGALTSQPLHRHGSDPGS
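Note: peak tail current of the secondary pulse compared with the same well before compound.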

Compound | hERG current change (%, negative = inhibition) at 10uM [%]
CCN1CC(CN(C)Cc2cn(-c3ccc(C)cc3)nc2-c2cccc(C)c2)CC1=O (stereo not drawn) | -60.5
CSc1ccccc1NC(=O)CN1CCCCC1 | 8.96
CCCOC(=O)c1ccc(NC(=O)c2ccccc2OC)cc1 | 4.44
COC(=O)C1C(=O)C2=C(CC1C)NC(=O)CC2c1ccc(F)cc1 (stereo not drawn) | 18.6
c1ccc(Cn2cc(-c3ccccc3)cn2)cc1 | -2.61
CCN1C(=O)c2cccc3c(S(=O)(=O)N4CCCC4C(=O)O)ccc1c23 (stereo not drawn) | 13
COc1cccc(NS(=O)(=O)c2cc3c(cc2C)NC(=O)CO3)c1 | -38.7
CC(C)[C@@H](C(=O)NC1CCCC1)N1C(=O)N2CCc3c([nH]c4ccccc34)[C@@]2(C)C1=O | -12.4
Cc1cc(C)cc(N(CC(=O)NCc2ccc(F)cc2)C(=O)CCC(=O)Nc2ccccn2)c1 | 18.7
Cl.Nc1c2c(nc3ccccc13)CCCC2 | -39.7
COCCNC(=O)c1cc(-c2ccccc2)nn1CC1CC(c2cccnc2)=NO1 (stereo not drawn) | 2.9
O=C(CCCOc1ccccc1)Nc1ccc(Cl)cn1 | -3.18
COc1ccc(N2CCN(Cc3cc(=O)oc4cc(-c5ccccc5)c(O)cc34)CC2)cc1 | -0.18
CCOC(=O)c1ccccc1NC(=O)C1CCN(c2ncnc3sc(C)c(C)c23)CC1 | -11.4
Cc1cccn2c(=O)c3cc(C#N)c(=O)n(-c4c(C)n(C)n(-c5ccccc5)c4=O)c3nc12 | -7.5
O=C(O)CSc1ncccc1C(=O)O | -53.7
COc1ccc(S(=O)(=O)N2CCC(NC(=O)c3ccccc3)CC2)cc1 | 17.8
COc1cc(OC)cc(C(=O)Nc2ccc(CN3CCCCC3)cc2)c1 | -14.7
O=C(NCCCN1CCCC1=O)C1CCN(S(=O)(=O)c2c(Cl)cccc2Cl)CC1 | -0.379
O=S(=O)(c1ccccc1)N1CCN=C1SCc1ccc(Cl)c(Cl)c1 | -2.01
CC(=O)CC(C)(C)Nc1nc2cc([N+](=O)[O-])ccc2o1 | 0.0382

Compound | hERG current change (%, negative = inhibition) at 10uM [%]
CC(C)(C)C(=O)OCc1nc(-c2ccc3c(c2)OCCO3)cs1 | 10.8
COc1ccc(CN2CCN(C(=O)C3CCC(CNS(=O)(=O)c4ccc(C)cc4)CC3)CC2)c(OC)c1OC (stereo not drawn) | -27.5
COc1ccccc1C(=O)N1CCN(Cc2nc3cc([N+](=O)[O-])ccc3n2C)CC1 | -67.6
Cc1cccc(N2CC(C(=O)Nc3nnc(SCCN4CCOCC4)s3)CC2=O)c1 (stereo not drawn) | 0.559
c1ccc(CSc2nnc3ccc(-c4ccncc4)nn23)nc1 | 7.44
CCn1c(/C=C\c2ccccc2C)nc2ccccc2c1=O | -19.1
CCCCn1c(O)c(C=Nc2c(C)n(C)n(-c3ccccc3)c2=O)c(=O)[nH]c1=O | 4.96
Cc1ccc(C(C)NC(=O)c2cccnc2)cc1 (stereo not drawn) | 11.2
Cn1c(=O)n(CC(=O)O)c(=O)c2c1nc1n2CCCN1CCc1ccccc1 | 13.6
O=C(Nc1ccc(Cl)c(Cl)c1)N(CCCN1CCOCC1)Cc1cccnc1 | -55.5
Cl.NCCSC1CC(=O)N(Cc2ccc(F)cc2)C1=O (stereo not drawn) | -20.4
Cc1cccc(C)c1NC(=O)CCS(=O)(=O)c1cccc2nsnc12 | -4.59
Br.COc1ccc(C2=CSC3=NCCN23)cc1F | -13.9
O=C(NCCc1ccc(F)cc1)Nc1ccc([N+](=O)[O-])cc1 | -12
Cc1ccccc1C(=O)c1cccn1CC(=O)NCCN1CCN(c2cccc(C)c2C)CC1 | -69.5
CC(C)CN1CCCC(N2CCN(c3cccc(Cl)c3)CC2)C1 (stereo not drawn) | -21.5
O=C(NNC(=O)c1ccc(-n2cncn2)c([N+](=O)[O-])c1)c1ccccc1 | 9.34
CC(CSc1nnnn1-c1ccccc1)Cn1c(N2CCCC2)nc2c1c(=O)[nH]c(=O)n2C (stereo not drawn) | -45.1
CCOC(=O)C1C2C=CC3(CN(Cc4ccccc4)C(=O)C13)O2 (stereo not drawn) | 13.7
O=C(Nc1cccc(C(F)(F)F)c1)c1cncs1 | 20
O=C1C(Cc2cccc([N+](=O)[O-])c2)S/C(=N/N=C/c2ccco2)N1c1ccccc1 (stereo not drawn) | 2.64

Compound | hERG current change (%, negative = inhibition) at 10uM [%]
CC1CCCCC1NC(=O)c1cc2c(=O)n3ccccc3nc2n1C (stereo not drawn) | 4.32
O=C(NCCc1ccccc1)C1CCN(C(=O)c2ccc([N+](=O)[O-])cc2)CC1 | -63.2
Cc1cc(C)cc(N=C2NC(=O)CS2)c1 | 0.159
COc1ccc2nc(SC)c(C#N)cc2c1 | 15.1
Cc1ccc(CN2CC(C(=O)N3CC(C)CC(C)C3)CC2=O)cc1 (stereo not drawn) | -6.13
Cc1cc(N2CCN(c3ccc(C(F)(F)F)cc3[N+](=O)[O-])CC2)c2ccccc2n1 | -88.9
COc1ccccc1N1CCN(CC(O)c2ccccc2)CC1 (stereo not drawn) | -8.46
COc1ccc(-n2nc(C(=O)NCC(=O)N3CCN(c4ccccc4OC)CC3)c3ccccc3c2=O)c(OC)c1 | -18.4
O=C(NCc1ccc2c(c1)OCO2)C1CCCN1C(=O)Nc1cccc(Cl)c1 (stereo not drawn) | -25.4
C=CCN(c1ccccc1)S(=O)(=O)c1cccc(C(=O)NC2CCC(O)CC2)c1 (stereo not drawn) | -7.48
COc1ccc2c(c1OC)C(=O)OC2Nc1nc(-c2ccc(-c3ccccc3)cc2)cs1 (stereo not drawn) | 17
CCOC(=O)N1CCN(C(=O)/C(=C/c2cccs2)NC(=O)c2cccs2)CC1 | -45.7
CC(C)CC(=O)NC(=S)Nc1ccccc1C(=O)Nc1ccccc1 | 8.01
COc1cccc(-c2nnn(CC(=O)O)n2)c1 | 9.1
COC(=O)c1cc2c(N)c(C(=O)c3ccc(Cl)cc3)sc2nc1C(OC)OC | -69.6
O=C(NCc1ccco1)c1cccc(Nc2nc3ccc(Br)cc3[nH]2)c1 | -11.2
COc1ccc(CN2C3CCC2CC(NC(=O)c2cccc(F)c2)C3)cc1 (stereo not drawn) | -75.2
COc1ccc(Nc2nc(C)c3ccccc3n2)cc1 | -17.4
CCNc1nc(NCC)nc(SCCOc2ccc(C)cc2)n1 | -40.6
COCOc1ccc(C=O)c(O)c1 | 7.21
C/C=C/c1ccc(OCCCCN2CC(C)CC(C)C2)c(OC)c1.O=C(O)C(=O)O (stereo not drawn) | -81.6

Compound | hERG current change (%, negative = inhibition) at 10uM [%]
Cc1ccccc1CSc1nnc2ccc(-c3ccncc3)nn12 | -20.8
O=C(COc1ccc(S(=O)(=O)N2CCOCC2)cc1)N1CCOCC1 | 10.6
O=C(NCCc1ccccc1)c1ccc2nc3cc(Cl)ccc3c(=O)n2c1 | 14.1
O=S(=O)(Cc1ccccc1)NCC1CCCN(Cc2ccc3nonc3c2)C1 (stereo not drawn) | -51.2
COc1ccc(C(=O)CNc2ccccc2C#N)cc1 | 28.1
COc1ccc(CC(=O)OCc2cc3ccc(C)cc3[nH]c2=O)cc1 | 9.18
CN(C)CCCN(C(=O)COc1ccc(Cl)cc1)c1nc2c(F)cccc2s1.Cl | -67.1
O=C(CCCN1CCC(O)(c2ccc(Br)cc2)CC1)c1ccc(F)cc1 | -79.7
CC1CCN(S(=O)(=O)c2ccc(NC(=O)CN3CCCCCC3)cc2)CC1 | -31.2
COCCN(CCOC)CC(O)COC(c1ccccc1)c1ccccc1 (stereo not drawn) | -35.9
COC(=O)CC1C(=O)NCCN1Cc1cn(-c2ccc(C)cc2)nc1-c1cccc(C)c1 (stereo not drawn) | -9.55
CCOC(=O)N1CCN(C(=O)c2ccc(CNS(=O)(=O)c3ccc(OC)cc3)cc2)CC1 | -4.84
COCCn1cnnc1SCC(=O)Nc1cccc(S(=O)(=O)N2CCCCC2)c1 | -17.8
C=CCn1c(=O)c2c(nc3n2CCCN3CCc2ccc(OC)c(OC)c2)n(C)c1=O | -79.6
COc1ccc(OCC(=O)N2CCN(C(=O)c3ccccc3)CC2)cc1 | -12.6
CCCOc1ccc(N2CC(C(=O)Nc3ccc(N4CCOCC4)cc3)CC2=O)cc1 (stereo not drawn) | 36
O=P(CCCCCCCCCP(=O)(c1ccccc1)c1ccccc1)(c1ccccc1)c1ccccc1 | -56.1
COc1ccc(C2c3ccc4ccccc4c3Oc3ncn(CCN4CCOCC4)c(=N)c32)cc1 (stereo not drawn) | -74.1
CN(CC1CCN(CCc2cccc(C(F)(F)F)c2)CC1)C(=O)c1ccc(F)cc1 | -70.8
Cc1onc(-c2ccccc2)c1C(=O)OCC(=O)NC(C)c1ccc(Cl)cc1 (stereo not drawn) | -7.03
COc1ccc(/C=N/N=C/c2ccc(OC)c(O)c2)cc1O | 23.2
